Laboratory results reported in PubChem BioAssay (NCATS).
Inconclusive results are not listed. Calls of active or inactive are those of the source. Unless noted, calls come from the whole dose curve.

Columns and labels:
[1] = biological target: Estrogen receptor (Homo sapiens) (UniProt P03372); assay: qHTS assay for small molecule antagonists of estrogen receptor alpha signaling (AID 588513; active = well fitted curve in the direction sought with a large enough effect in the signal ratio, with a control signal flat, not every such curve was filed as active; the % refers to the signal ratio; note: % is set by controls: 0 for no effect and ±100 for the full control effect)
Procedure, shortened: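 Cells were plated at 5000/well and incubated 4 h at 37 C. Compounds were added as 1:2 dilution series, duplicates. 17-beta-estradiol (0.5nM final) was added for 18 h before CCF4 detection.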

[2] = biological target: Estrogen receptor (Homo sapiens) (UniProt P03372); assay: qHTS assay for small molecule agonists of estrogen receptor alpha signaling (AID 588514);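 note: 0% = vehicle only and 100% = reference agonist; nearly all actives have a fitted effect of over 70% in size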
Procedure, shortened: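 EC50 and efficacy came from Hill fits of beta-lactamase reporter signal (CCF4 dye, 2 h at room temperature) scaled between DMSO and 20 nM 17-beta-estradiol. Agonist mode: HEK293 ER-alpha-UAS-bla cells in charcoal/dextran-stripped serum medium, 18 h compound exposure at 37 C.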

[3] = biological target: Glucocorticoid receptor (Homo sapiens) (UniProt P04150); assay: qHTS assay for small molecule antagonists of glucocorticoid receptor signaling (AID 588533; active = well fitted inhibition curve with a large enough effect in the signal ratio, with a control signal flat, not every such curve was filed as active; the % refers to the signal ratio;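 note: cells stimulated with 2 nM dexamethasone as agonist; % is set by controls: 0 for no effect and ±100 for the full control effect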)
Procedure, shortened: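 Antagonist-mode qHTS: compound titrations added to GRE-bla HeLa cells, then dexamethasone 2 nM final; 18 h, 37 C. CCF4 FRET fluorescence normalized to dexamethasone and DMSO; IC50 from Hill fit.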

[4] = biological target: Peroxisome proliferator-activated receptor gamma (Homo sapiens) (UniProt P37231); assay: qHTS assay for small molecule agonists of peroxisome proliferator-activated receptor gamma signaling (AID 588536; active = well fitted curve in the direction sought with a large enough effect in the signal ratio, with a control signal flat, not every such curve was filed as active; the % refers to the signal ratio;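 note: 0% = DMSO basal wells and 100% = rosiglitazone at 2 µM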)
Procedure, shortened: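 Using GeneBLAzer HEK293 cells, response was quantified by CCF4 fluorescence and normalized between basal DMSO (0%) and rosiglitazone 2 uM (100%); curves yielded half-maximal stimulation concentration and efficacy.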

[5] = biological target: Vitamin D3 receptor (Homo sapiens) (UniProt P11473); assay: qHTS assay for small molecule antagonists of vitamin D receptor signaling (AID 588541);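 note: receptor activated by calcitriol during compound treatment; series mostly up to about 77 µM; % is set by controls: 0 for no effect and ±100 for the full control effect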
Procedure, shortened: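 Antagonist-mode beta-lactamase reporter assay: HEK293T VDR-UAS-bla cells were exposed to titrated compound alongside 1-alpha,25-dihydroxyvitamin D3 at 3 nM final for 16 h. Values were normalized to the 50 nM agonist control and DMSO basal, with IC50 and efficacy from Hill equation fits.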

[6] = qHTS assay for small molecule agonists of retinoid X receptor alpha signaling (AID 588544); settings: HEK293T RXRa-UAS-bla, beta-lactamase reporter, 18 h; 530 nm emission;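 for activation: 0% = DMSO basal wells and 100% = reference agonist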
[7] = biological target: Retinoic acid receptor RXR-alpha (Homo sapiens) (UniProt P19793); assay: as above
[8] = biological target: Thyroid hormone receptor beta (Homo sapiens) (UniProt P10828); assay: qHTS assay for small molecule agonists of thyroid hormone receptor beta signaling (AID 588545);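 note: 0% = DMSO only and 100% = 10 nM T3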
Procedure, shortened: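 Compounds were tested as agonists in TR-UAS-bla-GripTite HEK 293 cells. After 18 hrs at 37 C, CCF4 substrate was added and fluorescence read after 2 hrs at room temperature.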

[9] = qHTS assay for small molecule antagonists of retinoid X receptor alpha signaling (AID 588546; active = well fitted inhibition curve with a large enough effect in the signal ratio, with a control signal flat, not every such curve was filed as active; the % refers to the signal ratio;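 note: cells stimulated with 9-cis-retinoic acid as agonist; % is set by controls: 0 for no effect and ±100 for the full control effect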); settings: HEK293T RXRa-UAS-bla, beta-lactamase ratio, antagonist mode; measured here: W530 green channel, cytotoxicity proxy
Procedure, shortened: (§1)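 Beta-lactamase reporter inhibition, read as CCF4 fluorescence ratio (ex 405, em 460/530 nm) after 2 h at RT. HEK293T UAS-bla cells, 2500/well, were stimulated with 9-cis-RA at 500 or 100 nM final alongside test compound for 18 h at 37 C.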

[10] = biological target: Retinoic acid receptor RXR-alpha (Homo sapiens) (UniProt P19793); assay: as above; settings: HEK293T RXRa-UAS-bla, beta-lactamase ratio, antagonist mode
Procedure, shortened: as §1

[11] = qHTS assay for small molecule activators of the p53 signaling pathway (AID 651743; active = well fitted activation curve with a large enough effect in the signal ratio, not every such curve was filed as active; the % refers to the signal ratio; note: series mostly up to about 92 µM; % of control where 0% means no effect); settings: HCT-116 p53RE-bla, beta-lactamase FRET ratio, 16 h; activation: stronger effect = higher value
Procedure, shortened: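 After 16 hours compound treatment at 37 C, HCT-116 cells stably expressing p53RE-driven beta-lactamase were loaded with LiveBLAzer B/G FRET substrate for 2 hours at room temperature. Fluorescence intensity served as the p53 activation read-out.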

[12] = qHTS assay for environmental chemicals that activate the Aryl hydrocarbon Receptor (AhR) signaling pathway (AID 651777; active = well fitted curve in the direction sought with a large enough effect; an effect the other way counts as inactive or inconclusive; note: % of control where 0% means no effect; nearly all actives have a fitted effect of over 15% in size); settings: 1A2-DRE human hepatoma cells, luciferase, 24 h; activation: stronger effect = higher value
Procedure, shortened: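 Concentration–response screening used 1,200 1A2-DRE cells per well, 24 hr compound exposure (37 C, 5% CO2), and One-Glo luminescence as the AhR-driven CYP1A2 reporter signal.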

[13] = biological target: Peroxisome proliferator-activated receptor alpha (Homo sapiens) (UniProt Q07869); assay: qHTS assay for small molecule agonists of the peroxisome proliferator-activated receptor alpha (PPARalpha) signaling pathway (AID 651778; active = well fitted curve in the direction sought with a large enough effect; an effect the other way counts as inactive or inconclusive; note: % of control where 0% means no effect); settings: PathHunter PPARalpha complementation, chemiluminescence, 6 h; max response: stronger effect = higher value
Procedure, shortened: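 Chemiluminescence from complemented enzyme reported PPARalpha activation in cells after 6 hr of compound treatment at 37 C. The detection reagent was incubated for 60 min at room temperature, and compounds were scored as agonists.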

[14] = qHTS assay for small molecule agonists of the antioxidant response element (ARE) signaling pathway measured by Nrf2-dependant transcriptional activity (AID 720636; active = well fitted curve in the direction sought with a large enough effect in the repeat runs; an effect the other way counts as inactive or inconclusive;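 note: HepG2 cells with an ARE-driven luciferase reporter; % of control where 0% means no effect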)
Procedure, shortened: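 Attachment 6 hr at 37 C, then compound versus DMSO vehicle for 16 hr in ARE-luc HepG2 cells (1% dialyzed FBS); luminescence recorded 30 min after ONE-Glo addition at room temperature.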

[15] = qHTS assay for small molecule agonists of the antioxidant response element (ARE) signaling pathway measured by Nrf2-dependant transcriptional activity - cell viability counter screen (AID 720653; active = well fitted curve in the direction sought with a large enough effect in the repeat runs; an effect the other way counts as inactive or inconclusive; note: % is set by controls: 0 for no effect and ±100 for the full control effect); settings: ARE-bla HepG2 viability, CellTiter-Glo ATP luminescence, 16 h; max response: stronger effect = lower value
Procedure, shortened: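 Cytotoxicity counter screen: intracellular ATP quantified by CellTiter-Glo luminescence in the same ARE-bla HepG2 plates, after 16 h compound exposure and a 2 h beta-lactamase substrate step.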

[16] = qHTS assay for cell viability of HEK293 cells (AID 743288; active = well fitted curve in the direction sought with a large enough effect; an effect the other way counts as inactive or inconclusive; note: % is set by controls: 0 for no effect and ±100 for the full control effect; nearly all actives have a fitted effect of over 50% in size); settings: ATP luminescence (CellTiter-Glo), 18 h; max response: stronger effect = lower value
Procedure, shortened: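 Quantitative high-throughput screen: compounds were pinned onto parental HEK293 cells (2,000 per well) after a minimum 5 h settling at 37 C, incubated 18 h at 37 C, and intracellular ATP measured by luciferase luminescence.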

[17] = qHTS assay for cell viability of the p53RE-bla HCT-116 cell line (AID 743292; active = well fitted curve in the direction sought with a large enough effect; an effect the other way counts as inactive or inconclusive; note: % is set by controls: 0 for no effect and ±100 for the full control effect; nearly all actives have a fitted effect of over 55% in size)
Procedure, shortened: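 Compound-exposed HCT-116 (p53RE-bla) cells, 4,000 per well, were kept 16 h at 37 C following a 5 h preincubation. Cell number was estimated from total ATP by CellTiter-Glo luminescence read after 30 min at room temperature.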

[18] = biological target: Nuclear receptor subfamily 1 group I member 2 (Rattus norvegicus) (UniProt Q9R1A7); assay: qHTS assay for small molecule activators of the rat pregnane X receptor (rPXR) signaling pathway (AID 651751; call rule not given here; note: 0% is about no effect); settings: rPXR reporter cells, luciferase (One-Glo), 24 h
[19] = biological target: Peroxisome proliferator-activated receptor gamma (Homo sapiens) (UniProt P37231); assay: qHTS assay for small molecule antagonists of peroxisome proliferator-activated receptor gamma signaling (AID 588537; active = well fitted inhibition curve with a large enough effect in the signal ratio, with a control signal flat, not every such curve was filed as active; the % refers to the signal ratio;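 note: reporter cells co-stimulated with 50 nM rosiglitazone agonist during compound treatment; % of control where 0% means no effect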)
Procedure, shortened: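 Antagonist-mode β-lactamase reporter screen run as a titration series. HEK293 PPARγ-UAS-bla cells are stimulated with rosiglitazone (50 nM final) for 16 h, then CCF4 is read at 460/530 nm. Data are scaled between DMSO and rosiglitazone and fitted to the Hill equation.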

[20] = biological target: Peroxisome proliferator-activated receptor delta (Homo sapiens) (UniProt Q03181); assay: qHTS assay for small molecule agonists of peroxisome proliferator-activated receptor delta signaling (AID 588534);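 note: 0% = DMSO basal wells and 100% = positive control agonist at 10 µM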
Procedure, shortened: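 Agonist-mode beta-lactamase reporter readout (CCF4 dye, 2 h at RT) after 18 h at 37 °C exposure to a titration; Hill-equation fitting gave EC50 and maximal response.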

Sequence of Peroxisome proliferator-activated receptor gamma (Homo sapiens) (P37231 whole entry, looked up): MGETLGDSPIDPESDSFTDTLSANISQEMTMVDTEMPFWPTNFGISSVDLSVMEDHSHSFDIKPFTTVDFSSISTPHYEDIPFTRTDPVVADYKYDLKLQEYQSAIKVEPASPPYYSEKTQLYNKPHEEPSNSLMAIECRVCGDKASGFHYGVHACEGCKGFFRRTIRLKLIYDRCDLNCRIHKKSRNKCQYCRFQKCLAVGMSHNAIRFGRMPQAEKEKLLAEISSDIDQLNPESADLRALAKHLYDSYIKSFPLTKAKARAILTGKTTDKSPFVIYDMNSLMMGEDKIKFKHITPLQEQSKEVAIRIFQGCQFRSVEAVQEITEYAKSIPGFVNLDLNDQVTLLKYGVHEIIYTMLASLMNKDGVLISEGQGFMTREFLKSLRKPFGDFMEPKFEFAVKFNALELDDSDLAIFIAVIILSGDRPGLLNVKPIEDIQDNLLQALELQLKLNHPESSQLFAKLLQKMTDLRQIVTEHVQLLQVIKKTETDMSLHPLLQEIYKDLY
Sequence of Vitamin D3 receptor (Homo sapiens) (P11473 whole entry, looked up): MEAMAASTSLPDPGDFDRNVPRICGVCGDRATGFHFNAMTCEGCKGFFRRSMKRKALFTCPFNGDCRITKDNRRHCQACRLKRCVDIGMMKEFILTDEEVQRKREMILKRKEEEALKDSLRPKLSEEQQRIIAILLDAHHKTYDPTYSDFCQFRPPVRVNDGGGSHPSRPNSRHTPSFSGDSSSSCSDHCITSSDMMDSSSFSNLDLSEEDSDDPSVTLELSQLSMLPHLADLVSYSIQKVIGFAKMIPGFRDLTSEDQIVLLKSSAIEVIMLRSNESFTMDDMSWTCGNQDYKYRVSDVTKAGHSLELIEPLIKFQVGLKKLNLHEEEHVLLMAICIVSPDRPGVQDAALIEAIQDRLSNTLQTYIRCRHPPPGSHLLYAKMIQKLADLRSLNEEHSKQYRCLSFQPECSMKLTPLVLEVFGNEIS
Sequence of Glucocorticoid receptor (Homo sapiens) (P04150 whole entry, looked up): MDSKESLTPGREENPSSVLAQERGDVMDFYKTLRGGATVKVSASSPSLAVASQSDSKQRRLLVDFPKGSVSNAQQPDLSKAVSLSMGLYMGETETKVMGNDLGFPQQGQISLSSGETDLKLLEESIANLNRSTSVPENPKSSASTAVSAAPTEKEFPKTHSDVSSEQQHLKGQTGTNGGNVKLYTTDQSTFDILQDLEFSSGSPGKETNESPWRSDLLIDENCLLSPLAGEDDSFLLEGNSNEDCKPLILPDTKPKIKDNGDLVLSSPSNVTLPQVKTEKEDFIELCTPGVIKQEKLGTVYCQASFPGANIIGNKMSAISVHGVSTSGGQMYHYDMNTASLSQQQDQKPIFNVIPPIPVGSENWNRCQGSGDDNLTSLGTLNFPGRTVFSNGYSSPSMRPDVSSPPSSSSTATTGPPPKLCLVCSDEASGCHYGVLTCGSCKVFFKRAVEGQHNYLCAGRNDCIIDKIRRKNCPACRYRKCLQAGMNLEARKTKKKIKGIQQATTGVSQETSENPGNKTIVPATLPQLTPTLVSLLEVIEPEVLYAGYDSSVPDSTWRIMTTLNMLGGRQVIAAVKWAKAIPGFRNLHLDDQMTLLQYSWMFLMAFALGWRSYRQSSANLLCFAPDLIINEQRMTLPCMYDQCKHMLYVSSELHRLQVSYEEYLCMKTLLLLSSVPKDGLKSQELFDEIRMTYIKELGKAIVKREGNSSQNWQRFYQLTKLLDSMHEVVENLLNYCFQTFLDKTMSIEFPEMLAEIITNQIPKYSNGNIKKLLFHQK
Sequence of Peroxisome proliferator-activated receptor alpha (Homo sapiens) (Q07869 whole entry, looked up): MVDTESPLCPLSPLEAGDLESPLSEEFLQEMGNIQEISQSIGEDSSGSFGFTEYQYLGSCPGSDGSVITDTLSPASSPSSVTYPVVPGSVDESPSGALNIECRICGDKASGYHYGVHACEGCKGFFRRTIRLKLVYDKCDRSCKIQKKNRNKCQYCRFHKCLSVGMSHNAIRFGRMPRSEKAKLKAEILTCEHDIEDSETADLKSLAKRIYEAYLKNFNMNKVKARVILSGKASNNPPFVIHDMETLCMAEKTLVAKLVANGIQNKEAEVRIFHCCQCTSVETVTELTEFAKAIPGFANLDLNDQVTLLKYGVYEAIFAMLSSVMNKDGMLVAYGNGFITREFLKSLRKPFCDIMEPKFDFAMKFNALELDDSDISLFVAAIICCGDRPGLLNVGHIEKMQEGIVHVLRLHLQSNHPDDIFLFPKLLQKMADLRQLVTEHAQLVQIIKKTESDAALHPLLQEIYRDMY
Sequence of Estrogen receptor (Homo sapiens) (P03372 whole entry, looked up): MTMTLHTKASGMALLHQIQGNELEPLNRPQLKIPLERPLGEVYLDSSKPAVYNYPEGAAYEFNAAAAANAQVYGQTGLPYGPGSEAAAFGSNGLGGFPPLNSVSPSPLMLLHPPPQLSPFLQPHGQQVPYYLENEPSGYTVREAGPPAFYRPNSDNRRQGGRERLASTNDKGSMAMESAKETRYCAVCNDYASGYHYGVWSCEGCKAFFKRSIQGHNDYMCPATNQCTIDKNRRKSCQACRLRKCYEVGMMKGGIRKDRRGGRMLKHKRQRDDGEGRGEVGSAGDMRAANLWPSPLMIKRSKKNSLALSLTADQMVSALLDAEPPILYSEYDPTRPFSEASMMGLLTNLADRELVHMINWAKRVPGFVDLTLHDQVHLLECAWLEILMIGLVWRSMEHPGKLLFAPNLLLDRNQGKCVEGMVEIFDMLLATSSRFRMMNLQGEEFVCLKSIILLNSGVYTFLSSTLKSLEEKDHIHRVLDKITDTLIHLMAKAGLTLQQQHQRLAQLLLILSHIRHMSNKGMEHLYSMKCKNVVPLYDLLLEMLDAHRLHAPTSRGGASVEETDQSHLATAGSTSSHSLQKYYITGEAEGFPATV
Sequence of Nuclear receptor subfamily 1 group I member 2 (Rattus norvegicus) (Q9R1A7 whole entry, looked up): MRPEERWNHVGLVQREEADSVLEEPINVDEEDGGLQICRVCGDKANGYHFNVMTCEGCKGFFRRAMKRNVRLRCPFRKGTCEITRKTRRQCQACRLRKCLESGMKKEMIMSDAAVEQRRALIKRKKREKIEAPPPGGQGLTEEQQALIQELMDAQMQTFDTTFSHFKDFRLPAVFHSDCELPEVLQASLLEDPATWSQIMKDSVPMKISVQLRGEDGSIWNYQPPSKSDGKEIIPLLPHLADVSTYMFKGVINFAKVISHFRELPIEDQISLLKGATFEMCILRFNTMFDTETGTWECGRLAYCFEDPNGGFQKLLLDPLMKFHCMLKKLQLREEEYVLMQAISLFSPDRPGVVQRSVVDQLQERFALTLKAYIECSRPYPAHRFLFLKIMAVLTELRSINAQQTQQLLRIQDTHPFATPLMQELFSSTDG
Sequence of Thyroid hormone receptor beta (Homo sapiens) (P10828 whole entry, looked up): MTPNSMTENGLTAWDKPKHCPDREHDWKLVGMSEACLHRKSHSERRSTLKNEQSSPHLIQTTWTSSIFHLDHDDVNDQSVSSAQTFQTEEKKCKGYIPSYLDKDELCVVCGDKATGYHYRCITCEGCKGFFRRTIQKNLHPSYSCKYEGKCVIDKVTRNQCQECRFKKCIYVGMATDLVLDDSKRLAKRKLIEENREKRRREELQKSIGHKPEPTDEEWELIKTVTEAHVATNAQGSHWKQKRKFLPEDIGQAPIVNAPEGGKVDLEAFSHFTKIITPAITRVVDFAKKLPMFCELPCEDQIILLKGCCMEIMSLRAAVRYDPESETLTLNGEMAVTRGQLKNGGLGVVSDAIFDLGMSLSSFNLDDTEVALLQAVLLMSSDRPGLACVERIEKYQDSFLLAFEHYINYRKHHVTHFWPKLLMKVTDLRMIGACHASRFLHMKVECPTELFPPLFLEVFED
Sequence of Retinoic acid receptor RXR-alpha (Homo sapiens) (P19793 whole entry, looked up): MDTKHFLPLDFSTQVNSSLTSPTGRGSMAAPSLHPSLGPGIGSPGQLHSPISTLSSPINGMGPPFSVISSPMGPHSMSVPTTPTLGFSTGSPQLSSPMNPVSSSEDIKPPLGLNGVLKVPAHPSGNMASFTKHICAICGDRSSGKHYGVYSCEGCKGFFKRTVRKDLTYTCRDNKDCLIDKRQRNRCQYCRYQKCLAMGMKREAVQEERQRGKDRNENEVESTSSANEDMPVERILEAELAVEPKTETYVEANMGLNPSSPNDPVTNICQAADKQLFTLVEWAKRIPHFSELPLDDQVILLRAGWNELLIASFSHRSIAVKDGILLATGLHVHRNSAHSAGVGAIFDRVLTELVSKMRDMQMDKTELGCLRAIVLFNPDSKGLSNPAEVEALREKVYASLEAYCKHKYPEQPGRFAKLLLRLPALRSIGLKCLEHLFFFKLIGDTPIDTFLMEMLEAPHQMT
Sequence of Peroxisome proliferator-activated receptor delta (Homo sapiens) (Q03181 whole entry, looked up): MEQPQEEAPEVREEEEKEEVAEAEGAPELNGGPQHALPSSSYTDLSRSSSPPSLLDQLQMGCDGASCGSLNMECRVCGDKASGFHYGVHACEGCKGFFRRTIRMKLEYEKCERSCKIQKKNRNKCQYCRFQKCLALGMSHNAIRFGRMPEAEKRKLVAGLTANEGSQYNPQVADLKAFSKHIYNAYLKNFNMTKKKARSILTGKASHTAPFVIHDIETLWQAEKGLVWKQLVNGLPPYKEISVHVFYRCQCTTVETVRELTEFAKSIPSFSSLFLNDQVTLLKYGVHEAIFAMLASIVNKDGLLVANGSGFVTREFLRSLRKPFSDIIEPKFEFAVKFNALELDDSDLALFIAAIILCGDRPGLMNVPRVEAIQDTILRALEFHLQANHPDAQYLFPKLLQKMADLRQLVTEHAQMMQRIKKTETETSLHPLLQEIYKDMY

COc1ccc(O)c(C(C)(C)C)c1
inactive: Potency [1] | Potency [2] | Potency [3] | Potency [4] | Potency [5] | Potency [7] | Potency [8] | max response [10] 7.69% | activation [11] 1.43% | activation [12] 3.77% | max response [13] 1.63% | Potency [14] | max response [15] 1.24% | max response [16] -7.51% | Potency [17] | max response [18] 3.52%
-10.9%: max response [9]
-14.4%: max response [6]

CCCCC(CC)COC(=O)Cl (stereo unspecified)
inactive: Potency [1] | Potency [2] | Potency [3] | Potency [4] | Potency [19] | Potency [5] | Potency [7] | Potency [8] | max response [10] -2.38% | activation [12] 2.75% | max response [13] -1.56% | Potency [14] | max response [15] -0.503% | max response [16] -1.32% | Potency [17] | max response [18] 4.58%
-16.3%: max response [6]
-5.58%: max response [9]

Cc1c(F)c(F)c(COC(=O)C2C(/C=C(\Cl)C(F)(F)F)C2(C)C)c(F)c1F (stereo unspecified)
-0.493%: max response [6]
inactive: Potency [1] | Potency [2] | outcome [20] | Potency [4] | Potency [19] | Potency [5] | Potency [7] | Potency [8] | max response [10] 12% | activation [12] 0.802% | max response [13] -0.765% | Potency [14] | max response [15] -20.4% | Potency [17] | max response [18] -1.61%
-8.23%: max response [9]

Clc1ccc(C(Cl)(Cl)Cl)cc1
-19.4%: max response [9]
inactive: Potency [1] | Potency [2] | Potency [3] | Potency [4] | Potency [7] | Potency [8] | max response [10] -3.2% | activation [11] -4.01% | activation [12] 0.701% | max response [13] -0.649% | Potency [14] | max response [15] -2.36% | max response [16] -0.236% | Potency [17] | max response [18] 2.13%
-6.16%: max response [6]

CCOP(=O)(NC(C)C)Oc1ccc(S(C)=O)c(C)c1 (stereo unspecified)
inactive: Potency [1] | Potency [2] | Potency [3] | outcome [20] | Potency [4] | Potency [5] | Potency [7] | Potency [8] | max response [10] 0.125% | activation [11] -0.147% | activation [12] 3.87% | max response [13] -2.3% | Potency [14] | max response [15] 20.7% | max response [16] -0.132% | Potency [17] | max response [18] -1.03%
0.27%: max response [6]
-12.4%: max response [9]

CCOP(OCC)OCC
-5.06%: max response [9]
-0.591%: max response [6]
inactive: Potency [1] | Potency [2] | Potency [4] | Potency [19] | Potency [7] | Potency [8] | max response [10] -9.86% | activation [11] 0.684% | activation [12] 1.72% | max response [13] -2.48% | Potency [14] | max response [15] -4.24% | max response [16] 0.538% | Potency [17] | max response [18] 0.674%
